Measured values: PubChem BioAssay (NCI)
About 83,000 compounds went through this panel and 20% of them were active in at least one assay; those are over-represented in the sample as a whole.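 Single-dose data. Exposure time 48 hours. Values below 10 considered active.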 Active and inactive are the calls of the source.

Key:
Test in all cases: NCI-60 one-dose screen, 48 h (100 = growth as untreated, 0 = no growth, -100 = all killed)
Details in all cases: 10 µM unless noted
NCI-H23 lung = system: NCI-H23 lung
NCI-H226 lung = system: NCI-H226 lung
NCI-H322M lung = system: NCI-H322M lung
HOP-62 NSCLC = system: HOP-62 NSCLC
NCI-H460 lung = system: NCI-H460 lung
HOP-92 NSCLC = system: HOP-92 NSCLC
NCI-H522 lung = system: NCI-H522 lung
A549/ATCC NSCLC = system: A549/ATCC NSCLC
786-0 renal = system: 786-0 renal
COLO 205 colon = system: COLO 205 colon

Measured: growth

CCCCn1c(=O)c(/C=C/C(=O)/C=C/c2cc3ccccc3n(CCCC)c2=O)cc2ccccc21
inactive: NCI-H322M lung 49.6% | HOP-62 NSCLC 49% | HOP-92 NSCLC 64.4%
active: NCI-H23 lung -7.39% | NCI-H226 lung -22.8% | NCI-H460 lung 5.91% | NCI-H522 lung 5.74% | A549/ATCC NSCLC -0.936% | 786-0 renal -63% | COLO 205 colon -22%

O=C1CC23OC(C(O)c4ccccc4N12)C1C(c2ccccc2)=NOC13 (stereo not given)
inactive: NCI-H23 lung 66.7% | NCI-H226 lung 82% | NCI-H322M lung 79.7% | HOP-62 NSCLC 68.5% | NCI-H460 lung 76.5% | HOP-92 NSCLC 43.3% | NCI-H522 lung 40.8% | A549/ATCC NSCLC 82.9% | 786-0 renal 37.2% | COLO 205 colon 50.6%

Sc1cccc2cccnc12
active: NCI-H460 lung 6.81% | NCI-H522 lung -12.6%
inactive: NCI-H23 lung 55.4% | NCI-H226 lung 55.7% | NCI-H322M lung 36.3% | HOP-62 NSCLC 36.7% | HOP-92 NSCLC 95.6% | A549/ATCC NSCLC 19.1% | 786-0 renal 31.5% | COLO 205 colon 24.4%

COc1ccc(-c2cn(-c3ccc(Cl)cc3)c(=S)[nH]2)cc1OC
inactive: NCI-H23 lung 89.6% | NCI-H226 lung 63.2% | NCI-H322M lung 57.4% | HOP-62 NSCLC 38.4% | NCI-H460 lung 37.9% | HOP-92 NSCLC 81.8% | NCI-H522 lung 49.4% | A549/ATCC NSCLC 72% | COLO 205 colon 44.2%
active: 786-0 renal 1.85%

COc1ccc(C(=O)c2cc(OC)c(OC)c(OC)c2)cc1OC(=O)C(Cl)(Cl)Cl
inactive: NCI-H23 lung 26.9% | NCI-H226 lung 95.4% | NCI-H322M lung 38.4% | HOP-62 NSCLC 17.3% | HOP-92 NSCLC 50.3% | A549/ATCC NSCLC 19% | 786-0 renal 20.9% | COLO 205 colon 13%
active: NCI-H460 lung 5.08% | NCI-H522 lung -13.3%

C=C1C(=O)O[C@H]2[C@H]1CC/C(COC(=O)N1CCC[C@H]1C(=O)Nc1ccc(OC)c(C(N)=O)c1O)=C\CC[C@@]1(C)O[C@@H]21
inactive: NCI-H23 lung 79.5% | NCI-H226 lung 52.8% | NCI-H322M lung 90.6% | HOP-62 NSCLC 88.6% | NCI-H460 lung 73.9% | A549/ATCC NSCLC 75.4% | 786-0 renal 41.4%
active: HOP-92 NSCLC -11.2% | NCI-H522 lung -28.1% | COLO 205 colon -25.7%

COc1ccc(-n2cc(COc3ccc4c5ccnc(C)c5n(CC(C)C)c4c3)nn2)cc1
inactive: NCI-H23 lung 61.9% | NCI-H226 lung 52.3% | NCI-H322M lung 88.7% | HOP-62 NSCLC 56.6% | NCI-H460 lung 69.5% | HOP-92 NSCLC 44.9% | NCI-H522 lung 37.3% | A549/ATCC NSCLC 67.1% | 786-0 renal 73.9% | COLO 205 colon 68.6%

C=C1C(=O)O[C@H]2[C@H]1CC/C(COC(=O)c1cccnc1)=C\CC[C@@]1(C)O[C@@H]21
inactive: NCI-H23 lung 79% | NCI-H226 lung 78.5% | NCI-H322M lung 104% | HOP-62 NSCLC 85.2% | NCI-H460 lung 84.8% | HOP-92 NSCLC 49.2% | NCI-H522 lung 28.7% | A549/ATCC NSCLC 80.1% | 786-0 renal 63.8% | COLO 205 colon 52.9%

O=S(=O)(Nc1nccs1)c1ccc(Nc2nc(-c3ccncc3)cs2)cc1
inactive: NCI-H23 lung 108% | NCI-H226 lung 102% | NCI-H322M lung 126% | HOP-62 NSCLC 93.8% | NCI-H460 lung 99.3% | HOP-92 NSCLC 96.9% | NCI-H522 lung 97.6% | A549/ATCC NSCLC 104% | 786-0 renal 97.8% | COLO 205 colon 93.2%

COc1ccc2[nH]c3nc4cnccc4cc3c2c1
inactive: NCI-H23 lung 95.2% | NCI-H226 lung 111% | NCI-H322M lung 105% | HOP-62 NSCLC 96.3% | NCI-H460 lung 103% | HOP-92 NSCLC 139% | NCI-H522 lung 87.3% | A549/ATCC NSCLC 99.6% | 786-0 renal 104% | COLO 205 colon 111%

COc1ccc(C(C)c2cc(OC)c(OC)c(OC)c2)cc1 (stereo not given)
active: NCI-H460 lung 4.97% | NCI-H522 lung 9.34% | COLO 205 colon -15.2%
inactive: NCI-H23 lung 28.9% | NCI-H226 lung 80.2% | NCI-H322M lung 44.6% | HOP-62 NSCLC 35.4% | HOP-92 NSCLC 49% | A549/ATCC NSCLC 18.6% | 786-0 renal 22.6%

O=CN1N=C(c2ccc(Cl)cc2)CC1c1cccc(Nc2ccnc3cc(C(F)(F)F)ccc23)c1 (stereo not given)
inactive: NCI-H23 lung 50.6% | NCI-H226 lung 61.9% | NCI-H322M lung 82.4% | HOP-62 NSCLC 67.1% | NCI-H460 lung 57.9% | HOP-92 NSCLC 66.3% | NCI-H522 lung 57% | A549/ATCC NSCLC 61.4% | 786-0 renal 81.5% | COLO 205 colon 60.1%

Cc1ccc(C2CC(c3ccc(Nc4nc(NCCO)nc(NCCO)n4)cc3)=NN2c2ccc(Cl)cc2)cc1 (stereo not given)
inactive: NCI-H23 lung 71.8% | NCI-H226 lung 101% | NCI-H322M lung 51.3% | HOP-62 NSCLC 67.6% | NCI-H460 lung 26.6% | HOP-92 NSCLC 88.6% | NCI-H522 lung 67% | A549/ATCC NSCLC 48.1% | 786-0 renal 23.7% | COLO 205 colon 70.3%

C#CCOC(=O)[C@]1(C)CCC[C@]2(C)[C@H]3C[C@H]4C(C(C)C)=C[C@]3(CC[C@H]21)[C@@H]1C(=O)CCC(=O)[C@@H]14
inactive: NCI-H23 lung 84.1% | NCI-H226 lung 85.9% | NCI-H322M lung 102% | HOP-62 NSCLC 80.1% | NCI-H460 lung 90.9% | HOP-92 NSCLC 54% | NCI-H522 lung 63.7% | A549/ATCC NSCLC 76.9% | 786-0 renal 88.5% | COLO 205 colon 105%
